Compound activity as filed in PubChem.
Compounds with a hit are over-represented: about 3.2% of the library has one in this group of screens.
ClpP mod: qHTS Assay for Activators of ClpP | purified B. subtilis ClpP, FRET peptide cleavage, 20 min | Potency, µM (doses to about 57.5 µM), for inactives: at the top dose activity change, negative = active | ATP-dependent Clp protease proteolytic subunit (Bacillus subtilis (strain 168)), P80244 | 1.9% of 340,000 active; active = well fitted falling curve with a large enough effect; inconclusive = small, poorly fitted or top-dose-only effect; inactive = no such curve, though single readings can be large or run the other way; note: the source files actives as falling curves though it sought activators and does not explain the sign; nearly all actives have a fitted effect of over 65% in size
Target sequence (P80244 whole entry, looked up): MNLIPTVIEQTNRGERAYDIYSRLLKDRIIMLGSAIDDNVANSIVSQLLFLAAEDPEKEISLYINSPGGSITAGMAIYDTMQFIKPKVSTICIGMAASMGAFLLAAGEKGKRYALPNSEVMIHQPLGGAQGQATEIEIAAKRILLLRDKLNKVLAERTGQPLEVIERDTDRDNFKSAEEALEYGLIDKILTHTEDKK
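ClpP 10 microg/mL final, pH 8 Tris/KCl buffer with BSA, glycerol, Tween-20; compound pinned in; FRET-FV substrate; RT 20 min; Ex320/Em430; ΔFRET vs ADEP 5.8 microM, DMSO, no enzyme.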
GLP1R inv ag: inverse agonists of human GLP-1 receptor; P43220; HEK293 GLP-1R CRE-luciferase, luminescence, 24 h; GLP-1R form is constitutively active; Potency, µM (doses to about 38.3 µM), for the others: at the top dose activity change, negative = inhibition, actives largely listed as inhibitors; 1.6% of 410,000 active; AID 624417; note: % is set by controls: 0 for no effect and ±100 for the full control effect; nearly all actives have a fitted effect of over 55% in size
Target sequence (P43220 whole entry, looked up): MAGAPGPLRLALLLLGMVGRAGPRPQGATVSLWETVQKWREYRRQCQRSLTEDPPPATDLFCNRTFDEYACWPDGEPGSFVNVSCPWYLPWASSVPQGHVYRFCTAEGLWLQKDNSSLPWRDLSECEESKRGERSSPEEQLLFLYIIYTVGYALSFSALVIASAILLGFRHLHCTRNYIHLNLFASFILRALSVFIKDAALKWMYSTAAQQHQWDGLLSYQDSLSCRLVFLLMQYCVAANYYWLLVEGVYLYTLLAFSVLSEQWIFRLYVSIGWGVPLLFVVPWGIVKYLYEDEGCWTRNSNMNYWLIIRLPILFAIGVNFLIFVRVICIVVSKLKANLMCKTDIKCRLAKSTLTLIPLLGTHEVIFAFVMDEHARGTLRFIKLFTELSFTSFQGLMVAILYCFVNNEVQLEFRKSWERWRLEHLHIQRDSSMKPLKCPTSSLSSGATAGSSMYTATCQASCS
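Assay principle: reduced luminescence from a cAMP-responsive reporter in HEK293 cells co-expressing a constitutively active GLP-1R. Conditions: 24 hr compound incubation, 37 deg C, 5% CO2.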
GLP1R ag: activates the human GLP-1 receptor. P43220. HEK293 GLP-1R CRE-luciferase, luminescence, 4-6 h; cells express a hypersensitive GLP-1R form. Potency, µM (series often up to 45.6 µM), for the others: at the highest dose activation, most hits filed as activators. 0.007% of 380,000 active; note: % of control where 0% means no effect
HEK293 tox: cytotoxicity counter-screen for GLP-1 receptor inverse agonists. 0.13% of 410,000 active. HEK293 cAMP-luciferase reporter cells, luminescence, 24 h. Potency, µM (highest dose often 38.3 µM), for the others: at the top dose activity change, negative = inhibition, most hits filed as inhibitors;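 note: loss of luciferase light is scored as toxicity; % is set by controls: 0 for no effect and ±100 for the full control effect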
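To flag toxic compounds, the library was rerun on cells for 24 hr at 37 deg C and 5% CO2. Viability-linked luminescence was captured 12 min after adding luciferase detection reagent.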
An asterisk follows results filed as active; u = inconclusive; x = no result given; [ ] = remark or other dose. Unless noted, calls come from the whole dose curve; as a rule, active = well fitted curve in the direction sought with a large enough effect; inconclusive = small, poorly fitted or top-dose-only effect, or another doubt; inactive = no such curve, though single readings can be large; an effect the other way counts as inactive or inconclusive. Potency is the fitted concentration of half-maximal effect.

SMILES	ClpP mod	GLP1R inv ag	GLP1R ag	HEK293 tox
Cc1cc(N2CCCCC2)nc2ccc(NC(=O)CCC(=O)N3CCN(c4cccc(Cl)c4)CC3)cc12	32µM*	u	x	-9%
O=c1c2ccccc2nc(/C=C/c2ccccc2)n1-c1ccc(O)cc1	x	5.6µM*	27%	-18%
CCOC(=O)[C@]12Cc3cc(OC)ccc3[C@H]1N(C1CCCCC1)C(=O)c1ccccc12	0%	2.5µM*	-11%	10µM*
Fc1ccc(CNCCc2ccc3c(c2)OCO3)cc1	1%	-24%	-5%	-10%
CCOC(=O)c1[nH]c2ccc(OC)cc2c1NC(=S)N1CCN(c2cccc(C)c2C)CC1	1%	u	-13%	u
COc1cc(/C=C2\SC(=S)N(CCC(=O)N3CCCCC3)C2=O)cc(OC)c1OC	-1%	10µM*	5%	u
CC(C)(C)[C@@H]1COC(=O)[C@@H](Cc2ccc(F)cc2)CC/C=C\C[C@@H](CC(=O)N(CCO)Cc2ccccc2)C(=O)N1	2%	10µM*	-5%	-19%
S=c1[nH]nc(-c2cccs2)n1C1CCCCC1	32µM*	-23%	-2%	u
NC(=O)c1cccc(-c2cccc(OC(=O)NC3CCCCC3)c2)c1	-1%	40%	-11%	-6%
CC1=NN(c2ccccc2)C(=O)C1/C=C1\C(=O)NC(=O)N(c2cc(C)cc(C)c2)C1=O (centres undefined)	25µM*	-8%	-10%	-10%
CCON=C(CC)C1=C(O)CC(c2c(C)cc(C)cc2C)CC1=O (centres undefined)	x	x	12%[96 µM]	x
COc1ccc(S(=O)(=O)N(CC(=O)NCc2ccccc2OC)c2ccc(C)cc2)cc1	-2%	3.2µM*	x	-20%
CC(C)(C)NS(=O)(=O)c1ccc(OCC(=O)N2CCN(Cc3ccccc3)CC2)cc1	x	-26%	2%	-1%
CCCCOc1ccc(C(=O)NCCc2csc(-c3ccc(OC)cc3)n2)cc1	22µM*	-28%	x	3%
CC[C@@H](O)C(C[C@@H](C)N(C)C)(c1ccccc1)c1ccccc1	x	x	0%[96 µM]	x
CCOP(=O)(Nc1ccc2c(c1)C(=NNC(N)=S)c1ccccc1-2)OCC	-6%	u	-2%	13µM*
CC1CCC(NC(=O)Cn2c(=O)oc3ccccc32)CC1 (centres undefined)	-4%	36%	6%	u
Cc1ccc(S(=O)(=O)CCSC(=N)N)cc1	x	u	-3%	u
COC(=O)C1=C(c2ccc(OCc3ccccc3)cc2)C[C@@H]2CC[C@H]1N2C(=O)NCc1ccccc1OC	-8%	13µM*	5%	4%
CCN(CC)CCNC(=O)c1nn(-c2ccc(Cl)cc2)c2c1CCc1cc(OC)ccc1-2	u	4.5µM*	-1%	u
CC(C)(C)c1nc2cc(Cl)c([N+](=O)[O-])cc2o1	1%	u	-7%	u
O=[N+]([O-])c1ccc(NC(=S)NCCc2ccc(F)cc2)cc1	-2%	11µM*	-13%	u
O=P(Nc1cccc(Cl)c1)(Oc1ccccc1)Oc1ccccc1	x	8.9µM*	3%	-18%
CN(C)CCCNC(=S)Nc1ccc(-c2ccccc2)cc1	-1%	11µM*	0%	u
COc1ccc(-c2nc(CSCC(=O)N3CCN(c4ccc(F)cc4)CC3)c(C)o2)cc1	-6%	u	x	16%
SMILES	ClpP mod	GLP1R inv ag	GLP1R ag	HEK293 tox
O=C(c1cccn2c(=O)c3cc(Cl)ccc3nc12)N1CCC2(CC1)OCCO2	25µM*	5%	3%	190%
CC(C)C[C@H](NC(=O)c1[nH]cnc1C(=O)Nc1ccccc1)C(=O)OC(C)(C)C	2%	u	-6%	u
Nc1nc(F)nc2c1ncn2[C@@H]1O[C@H](CO)[C@@H](O)[C@H]1O	1%	2µM*	2%	u
O=c1c2ccccc2nc(/C=C/c2ccc(O)cc2)n1-c1ccccc1O	-2%	u	-2%	75%
c1ccc(CCN2CCC(N3CCN(c4ccccc4)CC3)CC2)cc1	0%	1%	14%	4%
CCCCOc1ccc(C(=O)NCC(=O)N2CCN(C/C=C/c3ccccc3)CC2)cc1	2%	u	2%	-16%
CCCCN(Cc1ccccc1)C1CCN(CCc2ccccc2)CC1	x	10µM*	1%	-2%
O=c1c2ccccc2nc(/C=C\c2cccc(Br)c2)n1-c1ccc(O)cc1	224%	3%	x	-6%
Cc1c(Cl)ccc2sc(N3CCN(C(=O)CCS(=O)(=O)c4ccc(F)cc4)CC3)nc12	-5%	u	x	-2%
COc1ccc(OCC(=O)Nc2ccc(OC)c(S(=O)(=O)N3CCCCC3)c2)cc1	2%	u	5%	u
Cc1ccc(-n2ncc(C(=O)NCCN3CCC(Cc4ccccc4)CC3)c2C2CCN(C(=O)OC(C)(C)C)CC2)cc1	-2%	10µM*	x	u
CN(C)C(=O)Oc1ccc(C(=O)c2ccccc2)cc1	-2%	-15%	7%	15%
O=C1NC(c2cccnc2)Nc2sc3c(c21)CCCC3 (centres undefined)	-23%	2%	3%	-11%
O=C(COc1ccc2ccccc2c1)N1CCN(C2CCN(Cc3ccccc3)CC2)CC1	-3%	u	-10%	u
COC(=O)C1=C(c2ccc(OCc3ccccc3)cc2)C[C@@H]2CC[C@H]1N2C(=O)NCc1ccc(OC)c(OC)c1	-12%	0%	20%	5%
N#CC(C(=O)C12CC3CC(CC(C3)C1)C2)c1nc2ccccc2[nH]1 (centres undefined)	u	1.1µM*	-3%	-10%
O=C(Nc1cccc(-c2csc(Nc3cccc(C(F)(F)F)c3)n2)c1)c1ccccc1	-7%	2.8µM*	-2%	u
CCOc1ccc(Nc2nc(N)c(C(=O)c3ccccc3Cl)s2)cc1	-1%	u	x	u
CCCCC(=O)NC(=S)Nc1nnn(CCC)n1	x	11µM*	3%	u
COc1ccc(C(=O)C(C)(C)NO)cc1	2%	5%	18%	4%
CC1(C)Cc2c(sc3c2C(=O)NC(c2cccnc2)N3)CO1 (centres undefined)	32µM*	0%	0%	-12%
O=C(COc1ccc2ccccc2c1)N1CCN(CC2CC3C=CC2C3)CC1 (centres undefined)	-1%	8.9µM*	-1%	-2%
COc1cccc2c1C(=O)c1c(O)c3c(c(O)c1C2=O)CC(O)(C(C)=NO)CC3OC1CC(N)C(O)C(C)O1 (centres undefined)	2%	10µM*	-5%	11µM*
Cn1c(=O)[nH]c(=O)c2c1nc([N+](=O)[O-])n2Cc1ccccc1	x	u	-5%	10µM*
O=c1c2ccccc2nc(/C=C/c2cccnc2)n1Cc1ccccc1	x	5µM*	10%	-22%
Cc1cc(N2CCOCC2)nc2ccc(NC(=O)CCC(=O)N3CCC4(CC3)OCCO4)cc12	u	3%	1%	5%
